A340 absorber – absorbance at 340 nm; compound absorbance at 340 nm, fold over control; fold change at 10 µM; 65,000 tested, under 10 active;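 active = at 10 µM dose, initial 340 nm absorbance at least 2 fold that of control wells; inactive = change under 2 fold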;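 note: initial absorbance extrapolated from kinetic A340 decline of NADH oxidation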
PMK inhibit – S. pneumoniae PMK inhibition; purified PMK, PK/LDH-coupled NADH absorbance 340 nm; inhibition, % at 10 µM; hit rate 0.49% among 65,000; AID 539;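 active = top-ranked compounds by inhibition in the single 10 µM screen, taking a fixed number of the strongest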
Fluor 339 460 – intrinsic fluorescence of library compounds, ex339/em460 – biochemical, MLSMR library, data from DPM-DC assay, artefact control, profiling panel; compound autofluorescence, ex339/em460 nm, NADH buffer; stronger effect = higher value; 1 = no-compound wells, NADH background; fluorescence fold increase at 10 µM; hit rate 5.5% among 65,000;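 active = at 10 µM, mean starting fluorescence two-fold or more over control wells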;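 note: signal is the first read of a kinetic run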
NADH enzymes – inhibition of NAD/NADH coupling enzymes, library profiling. coupled PK/LDH NADH assays, four targets. IC50, µM (titrated, usually from 10 µM). hit rate 0.02% among 65,000. AID 774;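 active = single-dose screening hits from any of four coupled enzyme assays that gave an IC50 when retested across doses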;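 note: the DPM-DC format reads NADH fluorescence rather than 340 nm absorbance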
Spn DPM-DC inh – S. pneumoniae DPM-DC inhibition. purified DPM-DC, PK/LDH coupled NADH fluorescence. calls only at 10 µM. hit rate 0.49% among 65,000. AID 556;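 active = the 320 compounds with the highest percent inhibition in the single-dose primary screen, excluding strongly autofluorescent ones, cut at about 32% in these data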;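 note: kinetic rate of NADH fluorescence loss reporting ADP formed by the decarboxylase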
Spn MK inh – S. pneumoniae mevalonate kinase inhibition; purified MK, PK/LDH-coupled NADH absorbance 340 nm; hit rate 0.48% among 65,000; inhibition, % at 10 µM;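 active = ranked among the strongest by inhibition in the single 10 µM screen, a fixed top-ranked set picked for dose follow-up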
Hits are given with their value. Most compounds without a hit are left out; they make up all but 6.8% or so of the library.

Cc1cc(C(=O)N(C)CC(=O)Nc2ccccc2C(F)(F)F)c(C)o1 was read as A340 absorber inactive, PMK inhibit inactive, Fluor 339 460 inactive, NADH enzymes inactive, Spn DPM-DC inh inactive and Spn MK inh inactive.
`CCCn1c(C)nc2c(c1=O)c1nc3ccccc3nc1n2CCc1ccccc1` gave A340 absorber inactive, PMK inhibit inactive, Fluor 339 460 3.1, NADH enzymes inactive and Spn MK inh inactive.
Screening COc1ccc(-c2nc3n(c(=O)c2C#N)CCCS3)cc1 returned A340 absorber inactive, PMK inhibit inactive, Fluor 339 460 2, NADH enzymes inactive, Spn DPM-DC inh inactive and Spn MK inh inactive.
Cc1ccc(-c2csc3ncnc(Sc4nnc(CN5CCCCCC5=O)o4)c23)cc1 was read as A340 absorber inactive, PMK inhibit inactive, Fluor 339 460 inactive, NADH enzymes inactive, Spn DPM-DC inh inactive and Spn MK inh inactive.
`C=CCc1ccccc1OCC(CN1CCCCC1)OC(C)=O` (configuration not stated) gave A340 absorber inactive, PMK inhibit inactive, Fluor 339 460 inactive, NADH enzymes inactive, Spn DPM-DC inh inactive and Spn MK inh inactive.
`COC(=O)C1=CN(CC2CCCO2)C=C(C(=O)OC)C1c1ccsc1` (configuration not stated) gave A340 absorber inactive, PMK inhibit inactive, Fluor 339 460 2.1, NADH enzymes inactive and Spn MK inh inactive.
`C=CCn1c(N)c(C(=O)Nc2ccccc2)c2nc3ccccc3nc21` gave A340 absorber inactive, PMK inhibit inactive, Fluor 339 460 inactive, NADH enzymes inactive, Spn DPM-DC inh inactive and Spn MK inh inactive.
CCn1nc(NC(=O)c2ccccn2)c2cc3cccc(C)c3nc21 was read as A340 absorber inactive, PMK inhibit inactive, Fluor 339 460 3.4, NADH enzymes inactive and Spn MK inh inactive.
For c1ccc(-c2ccc(OCCOCCn3cncn3)cc2)cc1 the results were A340 absorber inactive, PMK inhibit inactive, Fluor 339 460 inactive, NADH enzymes inactive, Spn DPM-DC inh inactive and Spn MK inh inactive.
Screening COc1ccc(-c2nc(C#N)c(NCCc3ccccc3)o2)cc1OC returned A340 absorber inactive, PMK inhibit inactive, Fluor 339 460 3.9, NADH enzymes inactive and Spn MK inh inactive.
OCC1CCCN(Cc2ccc(-c3ccccc3)cc2)C1 (configuration not stated) was read as A340 absorber inactive, PMK inhibit inactive, Fluor 339 460 inactive, NADH enzymes inactive, Spn DPM-DC inh inactive and Spn MK inh 41.
`CN1CCN(CCCNC(=O)c2cn(C3CCCCC3)c(=O)c3c2c2ccccc2n3C)CC1` gave A340 absorber inactive, PMK inhibit inactive, Fluor 339 460 2.08, NADH enzymes inactive and Spn MK inh inactive.
`COc1ccc(N2CCN(c3ccc(N)cc3C#N)CC2)cc1` gave A340 absorber inactive, PMK inhibit inactive, Fluor 339 460 inactive, NADH enzymes inactive, Spn DPM-DC inh inactive and Spn MK inh inactive.
Screening CC(=O)NC1N=C(C)N(c2ccccc2)C1=O (configuration not stated) returned A340 absorber inactive, PMK inhibit 28, Fluor 339 460 inactive, NADH enzymes inactive, Spn DPM-DC inh inactive and Spn MK inh inactive.
For CCc1cc2c(NCCN3CCCCC3)ncnc2s1 the results were A340 absorber inactive, PMK inhibit inactive, Fluor 339 460 inactive, NADH enzymes inactive, Spn DPM-DC inh inactive and Spn MK inh inactive.
Cc1cc(C)c(C#N)c(SCC(=O)CC(=O)OC(C)C)n1 was read as A340 absorber inactive, PMK inhibit inactive, Fluor 339 460 3, NADH enzymes inactive, Spn DPM-DC inh inactive and Spn MK inh inactive.
For O=C(Nc1cccc2nsnc12)C1CC(=O)N(c2ccccc2)C1 (configuration not stated) the results were A340 absorber inactive, PMK inhibit inactive, Fluor 339 460 inactive, NADH enzymes inactive, Spn DPM-DC inh inactive and Spn MK inh inactive.
Screening O=C(Cc1c(C(=O)O)[nH]c2ccccc12)NCCN1CCN(c2ccccc2F)CC1 returned A340 absorber inactive, PMK inhibit inactive, Fluor 339 460 inactive, NADH enzymes inactive, Spn DPM-DC inh inactive and Spn MK inh inactive.
Screening CC(Sc1nnc(-c2cc3ccccc3o2)n1-c1ccccc1)C(=O)O (configuration not stated) returned A340 absorber inactive, PMK inhibit inactive, Fluor 339 460 inactive, NADH enzymes inactive, Spn DPM-DC inh inactive and Spn MK inh inactive.

Bioassay records deposited in PubChem by SRMLSC.
